Reference: PubChem BioAssay AID720597 (Broad Institute, 2013)
Potency and affinity values are given separately.

target: NAD-dependent protein deacylase sirtuin-5, mitochondrial (Homo sapiens) (UniProt Q9NXA8); assay: blockers of sirtuin-5 peptide desuccinylation – biochemical, fluorescence imaging, cherry-pick, set 6, dose response (AID 720597); settings: Purified SirT5, succinyl-peptide-AMC/trypsin fluorescence; series mostly up to 15 µM; activity change, negative = inhibition: at the top concentration;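 also: lower AMC signal can also come from blocking the trypsin step; 0% = median of neutral control wells and -100% = median of positive control wells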
Sequence (Q9NXA8 whole entry, looked up): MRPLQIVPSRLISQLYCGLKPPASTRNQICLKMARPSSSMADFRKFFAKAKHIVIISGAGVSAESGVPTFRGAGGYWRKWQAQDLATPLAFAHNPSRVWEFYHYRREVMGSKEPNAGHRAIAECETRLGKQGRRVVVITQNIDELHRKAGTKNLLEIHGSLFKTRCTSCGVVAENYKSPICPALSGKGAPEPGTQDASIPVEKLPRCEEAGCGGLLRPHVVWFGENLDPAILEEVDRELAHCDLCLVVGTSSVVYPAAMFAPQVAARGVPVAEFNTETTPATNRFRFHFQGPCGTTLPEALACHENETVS

Activity change, negative = inhibition, inactive:
O=C(NCC[C@@H]1CC[C@@H](NS(=O)(=O)c2cccc(F)c2)[C@@H](CO)O1)C1CCOCC1 23.3%
CN(C)C(=O)c1cccc(-c2ccc([C@@H]3[C@H](CO)N4CCCCN(S(C)(=O)=O)C[C@@H]34)cc2)c1 -11.5%
C[C@@H]1CCCCO[C@@H](CN(C)Cc2ccc(Cl)c(Cl)c2)[C@H](C)CN([C@@H](C)CO)C(=O)c2cc(NS(=O)(=O)c3cccs3)ccc2O1 14.7%
O=C(C[C@H]1CC[C@H]2[C@@H](COC[C@@H](O)CN2Cc2cccc(Cl)c2)O1)N1CCCCC1 20.1%
C[C@H]1CN([C@@H](C)CO)S(=O)(=O)c2ccc(C#CC3CC3)cc2O[C@@H]1CN(C)Cc1ccccc1F -7.85% [at 16 µM]
O=C(Nc1ccc2c(c1)OCO2)N[C@H]1CC[C@H](CCNC(=O)C2CC2)O[C@@H]1CO 22.9%
COc1ccc(NC(=O)N(C)C[C@@H]2Oc3cc(C#CCC(C)C)ccc3S(=O)(=O)N([C@H](C)CO)C[C@H]2C)cc1 13.2%
C[C@@H]1CN([C@H](C)CO)S(=O)(=O)c2ccc(C#Cc3ccc(F)cc3)cc2O[C@@H]1CN(C)S(=O)(=O)c1ccc(F)cc1 -5.8%
COc1ccc(S(=O)(=O)N(C)C[C@@H]2Oc3cc(C#CC4CCCC4)ccc3S(=O)(=O)N([C@H](C)CO)C[C@H]2C)cc1 -14.8%
C[C@@H]1CN([C@H](C)CO)S(=O)(=O)c2ccc(/C=C/c3ccccc3)cc2O[C@@H]1CN(C)C(=O)NC1CCCC1 16%
C[C@H](CO)N1C[C@H](C)[C@H](CN(C)Cc2ccncc2)Oc2ccc(NC(=O)CCN3CCOCC3)cc2C1=O -11.7%
COc1ccc(S(=O)(=O)Nc2ccc3c(c2)C(=O)N([C@@H](C)CO)C[C@@H](C)[C@@H](CN(C)Cc2ccc(Oc4ccccc4)cc2)O3)cc1 -0.798%
CO[C@H]1CN(C)C(=O)c2cccc(C#N)c2OC[C@H]2O[C@H](CC[C@@H]2OC)CCN(C)C(=O)[C@H]1C 17.8%
CO[C@@H]1CC[C@@H]2CCN(C)C(=O)[C@@H](C)[C@H](OC)CN(C)C(=O)c3cc(C#N)ccc3OC[C@@H]1O2 13.5%
Cc1ccc(S(=O)(=O)Nc2ccc3c(c2)C(=O)N([C@H](C)CO)C[C@H](C)[C@@H](CN(C)Cc2ccc(C(F)(F)F)cc2)OCCCC[C@H](C)O3)cc1 -1.81%
COc1ccc(NC(=O)N(C)C[C@H]2Oc3cc(C#CCC(C)C)ccc3S(=O)(=O)N([C@@H](C)CO)C[C@@H]2C)cc1 29%
CNC[C@H]1Oc2ccc(NC(=O)Nc3ccc(F)cc3)cc2CC(=O)N([C@@H](C)CO)C[C@@H]1C 19.6%
C[C@H](CO)N1C[C@H](C)[C@@H](CN(C)Cc2ccncc2)Oc2ncc(C#CCN(C)C)cc2C1=O -24.7%
O=C(C[C@@H]1CC[C@H](NS(=O)(=O)c2ccc(F)cc2)[C@H](CO)O1)N1CCN(c2ccccc2)CC1 -10.8%
CCC(=O)N1CCCCN2[C@H](CO)[C@H](c3ccc(-c4cccc(C#N)c4)cc3)[C@@H]2C1 -2.5%
CC(=O)N1[C@H](CO)[C@H](c2ccc(-c3ccncc3)cc2)[C@@H]1CNC(=O)CC1CC1 -8.06%
COc1ccc(S(=O)(=O)Nc2ccc3c(c2)C(=O)N([C@H](C)CO)C[C@@H](C)[C@@H](CN(C)Cc2ccc(Cl)c(Cl)c2)O3)cc1 6.62%
CN(C)CC#Cc1ccc([C@@H]2[C@@H](CO)N3C(=O)CN(C(=O)c4cccc(F)c4)C[C@@H]23)cc1 -6.67% [at 16 µM]
COc1ccc(NC(=O)Nc2cccc3c2O[C@@H](CN(C)Cc2ccc(C(F)(F)F)cc2)[C@@H](C)CN([C@H](C)CO)C3=O)cc1 -31.3%
CO[C@H]1CN(C)C(=O)c2cc(NC(=O)NC(C)C)ccc2OC[C@@H](C)N(C(=O)CC2CC2)C[C@@H]1C -9.33%
COc1ccc([Si](C)(C)[C@@H]2[C@@H](CCO)O[C@]3(C(=O)N(Cc4cccc(NC(C)=O)c4)c4ccccc43)[C@H]2C)cc1 -7.91%
COc1ccc(S(=O)(=O)N(C)C[C@@H]2OCCCC[C@@H](C)Oc3ccc(NS(=O)(=O)c4ccc(C)cc4)cc3C(=O)N([C@@H](C)CO)C[C@@H]2C)cc1 -14.6%
COc1cccc(NC(=O)N2CC(=O)N3[C@H](CO)[C@H](c4ccc(C#CCC5CCCC5)cc4)[C@H]3C2)c1 24.2%
Cc1ccc(S(=O)(=O)N(C)C[C@H]2OCCCC[C@H](C)Oc3ccc(NS(=O)(=O)c4ccc(Cl)cc4)cc3C(=O)N([C@@H](C)CO)C[C@H]2C)cc1 -27.4%
